Source: the supplement of paper PMC10933113
Where a name gives a salt, the structure may show the parent alone. ± gives the uncertainty stated by the source.

System: THP-1
Assay: CD86 surface expression induction over DMSO control (% over DMSO); higher = stronger dendritic cell activation
Settings: exposure time: 24 h
Protocol: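 hCLAT-like CD54 and CD86 surface expression on THP1 cells after 24 h exposure at a single concentration (highest non-cytotoxic concentration, or 100-200 µM if not cytotoxic). Flow cytometry (iQue) was run on 5,000 live cells.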

Row | Structure (SMILES) | CD86 surface expression induction
1 | CC(C)(C)c1cc(O)ccc1O [tert-Butylhydroquinone] (100 µM) | 66.8 ± 57
2 | Cc1c(C)n(CCN(C)C)c2ccc(C(=O)OCCN(C)C)cc12 [Amindocate] (100 µM) | 1.11 ± 2.2
3 | Oc1ccc2cc(SSc3ccc4cc(O)ccc4c3)ccc2c1 [6-Hydroxy-2-naphthyl disulfide] (100 µM) | 67.2 ± 57
4 | Cn1sccc1=O [2-Methyl-4-isothiazolin-3-one hydrochloride] (10 µM) | -16.2 ± 4.7
5 | C=C(C)C(=O)Nc1ccc(Cl)c(Cl)c1 [Chloranocryl] (100 µM) | -22.2 ± 23
6 | Nc1ncn([C@@H]2O[C@H](CO)[C@@H](O)[C@H]2O)c(=O)n1 [5-Azacytidine] (10 µM) | -17.2 ± 5.3
7 | CCCCCCCCCCCCN(CCO)CCO [Lauryldiethanolamine] (10 µM) | -16.1 ± 0.72
8 | CC(C)CCCCCCCOC(=O)c1ccc(C(=O)OCCCCCCCC(C)C)c(C(=O)OCCCCCCCC(C)C)c1 [Triisodecyl trimellitate] (163 µM) | -10.7 ± 1.8
9 | Cc1c(C)n(Cc2ccccc2)c2ccc(C(=O)OCCN(C)C)cc12 [Indocate] (200 µM) | 67.3 ± 61
10 | COC(=O)CCCCCCCC(=O)OC [Dimethyl nonanedioate] (200 µM) | -0.54 ± 1.9
11 | Nc1nnc(-c2ccc([N+](=O)[O-])o2)o1 [2-Amino-5-(5-nitro-2-furyl)-1,3,4-oxadiazole] (10 µM) | -2.6 ± 2.1
12 | O=C(O)c1cccnc1Nc1cccc(C(F)(F)F)c1 [Niflumic acid] (100 µM) | -3.19 ± 1.6
13 | COC(=O)Nc1nc2cc([S+]([O-])c3ccccc3)ccc2[nH]1 (stereo not given) [Oxfendazole] (100 µM) | 13.3 ± 2.3
14 | CC(C)(C)c1ccc(C(=O)CCCCl)cc1 [4'-Tert-butyl-4-chlorobutyrophenone] (100 µM) | -2.04 ± 0.44
15 | CCOc1ccc2nc(S(N)(=O)=O)sc2c1 [Ethoxzolamide] (200 µM) | -1.83 ± 4.6
16 | CC1=C(/C=C/C(C)=C/C=C/C(C)=C/C=O)C(C)(C)CCC1 [13-cis-Retinal (Vitamin A aldehyde)] (100 µM) | 64.3 ± 98
17 | CCN(CC)CCOc1ccc2c(c1)C(=O)c1cc(OCCN(CC)CC)ccc1-2 [Tilorone] (200 µM) | 58 ± 31
18 | C=CCOC(Cn1ccnc1)c1ccc(Cl)cc1Cl (stereo not given) [Imazalil sulfate] (100 µM) | 16.4 ± 4.3
19 | Cc1cccc(N(C)C(=S)Oc2ccc3c(c2)C2CCC3C2)c1 (stereo not given) [Tolciclate] (100 µM) | -1.12 ± 6
20 | CCCCCOc1ccccc1/C(=C\SC)n1ccnc1 [Neticonazole] (100 µM) | 38.9 ± 22

Row | Structure (SMILES) | CD86 surface expression induction
21 | O=C1Nc2ccccc2C1(c1ccc(O)cc1)c1ccc(O)cc1 [Oxyphenisatin] (100 µM) | 3.8 ± 8.1
22 | O=C(O)Cn1c(C(=O)Nc2nc(-c3ccccc3Cl)cs2)cc2ccccc21 [Lintitript] (100 µM) | -2.3 ± 0.27
23 | CCCCc1ccc2[nH]c(NC(=O)OC)nc2c1 [Parbendazole*] (200 µM) | 65.8 ± 110
24 | COc1ccc(C(=O)/C(Br)=C\C(=O)O)cc1 [Cytembena] (200 µM) | 32 ± 49
25 | COc1ccc(-c2cc(=S)ss2)cc1 [Anethole trithione] (100 µM) | -4.63 ± 2.6
26 | O=C(O)CCCCCCCCC(=O)O [Decanedioic acid] (200 µM) | -3.64 ± 3
27 | Cc1occc1S [2-Methyl-3-furanthiol] (200 µM) | 33 ± 9.3
28 | O=C(Oc1ccccc1)c1cccc(C(=O)Oc2ccccc2)c1 [Diphenyl isophthalate] (200 µM) | 1.84 ± 5.6
29 | Cc1ccc2c(c1[N+](=O)[O-])C(=O)c1ccccc1C2=O [2-Methyl-1-nitroanthraquinone] (10 µM) | 7.64 ± 3.5
30 | Clc1nc(C(Cl)(Cl)Cl)c(Cl)c(Cl)c1Cl [2,3,4,5-Tetrachloro-6-(trichloromethyl)pyridine] (10 µM) | -11.6 ± 6.2
31 | CO[C@@H]1[C@H](OC(=O)/C=C/C=C/C=C/C=C/C(=O)O)CC[C@]2(CO2)[C@H]1[C@@]1(C)O[C@@H]1CC=C(C)C [Fumagillin] (100 µM) | -0.42 ± 8.1
32 | CC(C)=CCC1C(=O)N(c2ccccc2)N(c2ccccc2)C1=O [Feprazone] (200 µM) | 71.8 ± 44
33 | Nc1ccccc1N [1,2-Phenylenediamine*] (200 µM) | 88.8 ± 49
34 | O=C(OCc1ccccc1)c1ccc(O)cc1 [Benzylparaben] (100 µM) | 3 ± 13
35 | O=C(Nc1ccccc1)c1cc([N+](=O)[O-])ccc1Cl [2-Chloro-5-nitro-N-phenylbenzamide] (200 µM) | 31.1 ± 7.1
36 | CC[C@@]1(O)C(=O)OCc2c1cc1n(c2=O)Cc2c-1nc1ccccc1c2/C=N/OC(C)(C)C [Gimatecan] (10 µM) | 25.6 ± 10
37 | C/C=C/C=C/C=O [2,4-Hexadienal] (200 µM) | 4.48 ± 7.5
38 | O=[N+]([O-])c1cc(N(CCO)CCO)ccc1NCCO (200 µM) | -7.47 ± 11
39 | CCCCNC(=S)NCCCC [N,N'-Dibutylthiourea] (10 µM) | -9.37 ± 9.2
40 | Sc1nc2ccccc2s1 [2-Mercaptobenzothiazole] (100 µM) | -1.26 ± 3.2
